Molecules are shown by their SMILES. This is part of a sample that, as a whole, favours compounds with a hit. Of some 83,000 tested, about 20% had one in any assay.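 Assay: single dose, 48 h. Readout: percent growth (0 = no net growth; negative = cell death). Active: <10.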 Values without a mark were called inactive. Active and inactive are the calls of the source.

The test deals with HL-60(TB) leukemia. Description: NCI-60 one-dose screen, 48 h (100 = growth as untreated, 0 = no growth, -100 = all killed). To be noted: 10 µM unless noted.
On to `CCNC(=O)N1CCc2c(Br)c3c(c(OC)c2C1Cc1ccc(OC)cc1)OCO3` (stereo not given), for which the growth is 7.48% (active).

Turning to `Nc1nc2c(c(=O)[nH]1)C(c1ccc3c(c1)OCO3)C=C(C(=O)O)N2` (stereo not given), the growth is 111%.

As to `Brc1ccccc1Cn1c(-c2cncs2)nc2ccccc21`, the growth is 79.1%.

For `CCOCCOCCOCCOCCOCCOCCOCCOCCOCCO` (tested in a mixture with another compound), the growth is -54.9% (active).

`CSc1ccc2c(c1)C(N1CCN(C)CC1)Cc1ccccc1S2` (stereo not given): the growth is 52.7%.

As to `COc1ccc(-c2cnc3ccccc3n2)cc1`, the growth is 97%.

On to `c1ccc(-c2ccc(-c3nc4ccccc4[nH]3)cc2)cc1`, for which the growth was 66.7%.

Take `COc1ccc(Oc2nc(Nc3ccc(N4CCCCC4)nc3)ncc2NC(=O)c2cc(OC)cc(OC)c2)cc1`: the growth was 0.492% (active).

On to `CS(=O)(=O)c1ccc(C(=O)N/N=C/c2ccc3c(c2)OCO3)cc1`, for which the growth is 57%.

Take `CC(=O)Nc1ccc(S(=O)(=O)n2ccc(-c3ccc4c(c3)CCC(C)(C)O4)n2)cc1`: the growth was 91.9%.

As to `Cc1c(Cl)cccc1NC(=O)c1sc2nc3c(cc2c1N)COCC3`, the growth was 2.35% (active).

For `Cn1c2c(cc(S(=O)(=O)c3ccccc3)c1=O)CCc1c-2cnn1-c1ccc(Cl)cc1`, the growth was 73.1%.

Regarding `c1ccc(-c2cc3cc4ccccc4cn3c2)cc1`, the growth is 94.6%.

As for `C[N+](C)(CCCCCC[N+](C)(C)C1c2ccccc2-c2ccccc21)C1c2ccccc2-c2ccccc21`, the growth was 85.7%.

Consider `COc1ccc(/C=N/OCC(O)CN2CCC(O)CC2)cc1OC1CCCC1` (stereo not given), for which the growth was 100%.

Take `CCOC(=O)CC1CSC(N/N=C/c2ccc(O)cc2)=N1` (stereo not given): the growth is 97.6%.

Take `COc1ccc(N/N=C/c2ccc3c(c2)Sc2ccccc2N3C)cc1`: the growth is 57.3%.

Take `COc1cc(-c2cc(/C=C/C(C)=O)[nH]n2)cc(OC)c1OC`: the growth is 66.7%.

As to `O=C(O)c1cn(C2CC2)c2cc(N3CCN(C(=O)/C=C/c4ccc(Cl)cc4)CC3)c(F)cc2c1=O`, the growth was 60.4%.

`O=[N+]([O-])c1ccc(OCCO)cc1`: the growth was 125%.

Consider `O=C(/C=C/c1ccc([N+](=O)[O-])cc1)c1ccccc1`, for which the growth was 35.1%.

In the case of `C=C1C(=O)O[C@H]2[C@H]1CC/C(CNC(=O)C(C)c1ccc(CC(C)C)cc1)=C\CC[C@@]1(C)O[C@@H]21` (stereo not given in full), the growth is -24.4% (active).

For the compound `CCCCCCCCCCCCCCCCNCCC[C@@H](C)[C@H]1CC[C@H]2[C@@H]3[C@H](OCCCN)C[C@@H]4C[C@H](OCCCN)CC[C@]4(C)[C@H]3C[C@H](OCCCN)[C@]12C`, the growth was 4.5% (active).

In the case of `COc1ccc(-c2nn(-c3cccc(NC(=O)c4ccc5c(c4)OCCO5)c3)cc2-c2ccncc2)cc1Cl`, the growth was -2.93% (active).

In the case of `CN(C)CCCC(=O)Nc1ccc(Cn2nnc3c2C(=O)c2nnn(Cc4ccc(NC(=O)CCCN(C)C)cc4)c2C3=O)cc1`, the growth is 8.78% (active).

Turning to `O=C(C1=Cc2cc3ccccc3n2Cc2cnnn21)c1ccc(O)cc1`, the growth was 41.7%.

`CCOc1cccc(/C=N/NC(=O)c2ccccc2Nc2ccnc(C(F)(F)F)c2)c1O`: the growth was -4.47% (active).

With `S=c1nc2oc(-c3ccccc3)c(-c3ccccc3)c2c(/N=C\c2ccco2)[nH]1`, the growth is 87.2%.

With `Clc1ccc2c(NCCCNc3nc(-n4ccnc4)nc4ccccc34)ccnc2c1`, the growth was 69.4%.

On to `COC(=O)C1(C)COP(=O)(NC23CC4CC(CC(C4)C2)C3)OC1` (stereo not given), for which the growth is 119%.

For the compound `CC[C@]1(O)CC2CN(CCc3c([nH]c4ccccc34)[C@@](C(=O)OC)(c3cc4c(cc3OC)N(C)[C@H]3[C@@](O)(C(=O)OC)[C@H](OC(C)=O)[C@]5(CC)C=CCN6CC[C@]43[C@@H]65)C2)C1` (stereo not given in full), the growth was 2.87% (active).

Regarding `CN1C(=O)NC(c2ccc3c(c2)OCO3)C=C1c1ccccc1` (stereo not given), the growth was 99%.

For the compound `C=C(CO)[C@@H]1CC[C@]2(COC3CCCCO3)CC[C@]3(C)[C@H](CC[C@@H]4[C@@]5(C)C=C(C=O)C(=O)C(C)(C)[C@@H]5CC[C@]43C)[C@@H]12` (stereo not given in full), the growth is -59.8% (active).

Turning to `Cc1cc(-c2ccc(N=Nc3c(S(=O)(=O)O)cc4cc(S(=O)(=O)O)cc(N)c4c3O)c(C)c2)ccc1N=Nc1cc(S(=O)(=O)O)c2ccccc2c1O`, the growth is 98.7%.

Regarding `CC(C)(C)OC(=O)N1CCc2c(sc3ncnc(N/N=C/c4ccccc4Br)c23)C1`, the growth is 94.8%.

The values are drawn from PubChem BioAssay (NCI).
